Source: PubChem (Buhrlage Lab, Dana-Farber Cancer Institute and Novartis Institutes for BioMedical Research (Cambridge, Mass))
UCHL1 inh: human UCHL1 deubiquitinase inhibition | P09936 | purified UCHL1, Ub-rhodamine cleavage fluorescence | inhibition, % at 20 µM | actives 0.2% (n = 47,000)
USP10 inh: inhibitors of human USP10 deubiquitinase | inhibition, % at 20 µM | actives 1.1% (n = 47,000) | AID 1645856 | purified USP10, Ub-rhodamine fluorescence, 60 min
OTUD3 inh: human OTUD3 deubiquitinase inhibition | purified OTUD3, Ub-rhodamine fluorescence, 2 h | actives 0.7% (n = 47,000) | Q5T2D3 | inhibition, % at 25 µM
USP28 block: blocks human USP28 ubiquitin-rhodamine cleavage; inhibition, % at 25 µM; AID 1645857; purified USP28, Ub-rhodamine cleavage fluorescence, 30 min; Q96RU2; actives 3% (n = 47,000)
Target sequence (Q96RU2 whole entry, looked up): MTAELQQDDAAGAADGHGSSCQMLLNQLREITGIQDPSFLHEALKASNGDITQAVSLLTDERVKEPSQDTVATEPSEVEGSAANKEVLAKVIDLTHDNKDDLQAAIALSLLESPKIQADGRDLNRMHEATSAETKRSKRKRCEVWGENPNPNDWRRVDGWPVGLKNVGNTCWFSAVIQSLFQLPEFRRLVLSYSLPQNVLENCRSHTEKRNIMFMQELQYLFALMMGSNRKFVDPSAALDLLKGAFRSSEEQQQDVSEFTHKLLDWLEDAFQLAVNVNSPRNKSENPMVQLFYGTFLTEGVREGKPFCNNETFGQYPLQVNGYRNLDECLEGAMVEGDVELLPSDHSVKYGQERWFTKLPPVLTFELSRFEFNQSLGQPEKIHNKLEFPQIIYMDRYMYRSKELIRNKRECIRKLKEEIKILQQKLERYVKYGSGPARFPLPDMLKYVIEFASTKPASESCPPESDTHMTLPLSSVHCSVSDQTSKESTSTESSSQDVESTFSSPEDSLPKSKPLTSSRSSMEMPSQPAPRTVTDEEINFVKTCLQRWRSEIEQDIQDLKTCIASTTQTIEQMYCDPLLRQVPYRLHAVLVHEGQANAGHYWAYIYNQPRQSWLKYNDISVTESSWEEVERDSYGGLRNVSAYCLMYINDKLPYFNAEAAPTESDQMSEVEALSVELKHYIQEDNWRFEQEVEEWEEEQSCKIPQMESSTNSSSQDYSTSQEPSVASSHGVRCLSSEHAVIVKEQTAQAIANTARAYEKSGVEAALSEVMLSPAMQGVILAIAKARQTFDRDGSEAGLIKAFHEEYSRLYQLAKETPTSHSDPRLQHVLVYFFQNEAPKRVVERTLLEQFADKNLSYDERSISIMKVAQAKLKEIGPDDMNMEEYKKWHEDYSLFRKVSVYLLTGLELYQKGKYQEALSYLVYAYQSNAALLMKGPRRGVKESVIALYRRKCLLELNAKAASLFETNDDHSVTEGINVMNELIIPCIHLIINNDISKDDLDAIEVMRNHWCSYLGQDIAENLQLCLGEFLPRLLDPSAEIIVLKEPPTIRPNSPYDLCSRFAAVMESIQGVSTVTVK
USP7 block: blocks human USP7 ubiquitin-rhodamine cleavage | inhibition, % at 20 µM | AID 1645854 | purified USP7, Ub-rhodamine cleavage fluorescence | actives 0.3% (n = 47,000) | Q93009
* marks the source's active call; other numbers are inactive results. Rows were chosen to be rich in hits. Some 4.2% of all compounds tested hit in one or more screens of this group. No stated cut-off is given here; in the data, active means inhibition above about 30%; inactive means the rest.

Screening O=C(COC(=O)c1sc2ccccc2c1Cl)Nc1ccc(F)cc1 returned UCHL1 inh 0.0, USP10 inh 5.9, OTUD3 inh 7.6, USP28 block 7.7 and USP7 block 0.1.
For COc1ccc(/C=C/C(=O)N2CCc3ccccc32)cc1S(=O)(=O)N1CCOCC1 the results were UCHL1 inh 4.4, USP10 inh -3.1, OTUD3 inh 53.9*, USP28 block 3.6 and USP7 block 3.8.
For NS(=O)(=O)c1cccc(NS(=O)(=O)c2ccc(/C=C/C(=O)OCC(=O)c3ccc(Br)cc3)cc2)c1 the results were UCHL1 inh 4.8, USP10 inh 41.2*, OTUD3 inh 4.7, USP28 block 58.9* and USP7 block 14.2.
`COc1ccc2c(c1)C(c1c(O)n(C)c(=O)n(C)c1=O)c1c(n(C)c(=O)n(C)c1=O)O2` (stereo not given) gave UCHL1 inh -1.6, USP10 inh -1.6, OTUD3 inh -10.0, USP28 block -16.3 and USP7 block 2.8.
CCC/C=C\C#CC/C=C\CCCCCCCC(=O)O was read as UCHL1 inh 69.2*, USP10 inh 5.9, OTUD3 inh 57.6*, USP28 block 69.1* and USP7 block 59.5*.
`CC(C)n1ncc2c(C(=O)NCCc3cccc(Cl)c3)cc(C3CC3)nc21` gave UCHL1 inh 2.8, USP10 inh -9.7, OTUD3 inh -2.5, USP28 block 37.3* and USP7 block 4.3.
For CNc1nc2c(c(=O)n1C)CN(C(=O)Nc1ccc(C(C)(C)C)cc1)CC2 the results were UCHL1 inh 1.1, USP10 inh 0.7, OTUD3 inh -13.1, USP28 block 0.2 and USP7 block 1.6.
For NC(=O)c1ccc(Oc2ccc(Cl)cc2)nc1 the results were UCHL1 inh 1.0, USP10 inh 2.0, OTUD3 inh 12.6, USP28 block 37.0* and USP7 block 3.2.
For O=C1CSCC(=O)N1c1ccc2c(c1)OCO2 the results were UCHL1 inh -1.2, USP10 inh -1.4, OTUD3 inh -2.3, USP28 block 5.3 and USP7 block -5.0.
Screening COc1ccc(NC(=O)CNC(=O)c2ccc3nc(-n4cccc4)sc3c2)cc1 returned UCHL1 inh 11.2, USP10 inh 27.8, OTUD3 inh 32.3*, USP28 block 16.5 and USP7 block -21.6.
For COc1ccc(CNC(=O)Cn2cnc3ccccc32)cc1OC the results were UCHL1 inh -2.4, USP10 inh 1.3, OTUD3 inh -3.9, USP28 block -5.7 and USP7 block 1.4.
Screening COc1ccc(C(=O)N/C(=C\c2cn(S(=O)(=O)N(C)C)c3ccccc23)C(=O)NCc2ccccc2)cc1OC returned UCHL1 inh 10.5, USP10 inh 1.0, OTUD3 inh 6.8, USP28 block 8.2 and USP7 block 7.5.
For CCCc1cc(=O)n2[nH]c(COc3ccccc3)c(-c3ccccc3)c2n1 the results were UCHL1 inh 6.0, USP10 inh 55.3*, OTUD3 inh 12.5, USP28 block 39.5* and USP7 block 14.5.
For CCc1ccc(NC(=O)COc2cccc(-n3cnnn3)c2)cc1 the results were UCHL1 inh 0.4, USP10 inh 3.5, OTUD3 inh -0.1, USP28 block 0.3 and USP7 block -4.5.
Screening Cc1cc(C#N)c2c(C)ccc(C(C)C)cc1-2 returned UCHL1 inh 4.6, USP10 inh 4.9, OTUD3 inh 17.3, USP28 block 57.9* and USP7 block 6.8.
Screening Cc1ccc(OCC(=O)Nc2onc3c2CCCC3)cc1C returned UCHL1 inh 2.9, USP10 inh 6.1, OTUD3 inh 11.0, USP28 block 30.2* and USP7 block 5.1.
Cc1cccc(-c2nc(NC(=O)COc3ccc(F)cc3)no2)c1 was read as UCHL1 inh 13.0, USP10 inh 14.6, OTUD3 inh 20.5, USP28 block 60.5* and USP7 block 28.7.
Screening Cc1ccc(Cc2nc(-c3cccc(-c4ccn[nH]4)c3)no2)cc1 returned UCHL1 inh 10.2, USP10 inh 10.2, OTUD3 inh 6.6, USP28 block 45.4* and USP7 block -18.3.
CCOc1cccc2sc(N(Cc3cccnc3)C(=O)CCc3ccccc3)nc12 was read as UCHL1 inh 4.6, USP10 inh 7.9, OTUD3 inh 3.6, USP28 block 21.6 and USP7 block -62.5.
Screening COc1cc(NC(=O)c2cc(-c3ccncc3)n(-c3ccc(F)cc3)n2)cc(OC)c1 returned UCHL1 inh 8.4, USP10 inh 3.6, OTUD3 inh -4.5, USP28 block 70.6* and USP7 block 15.0.
Fc1ccccc1-c1nnc(SCc2ccccc2)n1Cc1ccccc1 was read as UCHL1 inh 6.5, USP10 inh 11.5, OTUD3 inh 34.8*, USP28 block 63.8* and USP7 block 1.2.
CC1=C(C)C(c2c(-c3ccc(C)cc3)[nH]c3ccccc23)N(C(C)(C)C)C1=O (stereo not given) was read as UCHL1 inh 13.5, USP10 inh 40.6*, OTUD3 inh 4.0, USP28 block 11.6 and USP7 block 31.6*.
`Cc1cccc(Cn2cnc3c(nnn3Cc3ccccc3F)c2=O)c1` gave UCHL1 inh 3.8, USP10 inh 4.6, OTUD3 inh 25.3, USP28 block 30.1* and USP7 block -7.1.
`CCc1ccc(NC(=O)Cn2c(C)cc(=O)n3nc(C(F)(F)F)nc23)cc1` gave UCHL1 inh -0.3, USP10 inh 3.2, OTUD3 inh -2.2, USP28 block -2.7 and USP7 block 4.1.
Screening CCC(C)n1c(-c2ccccc2)nc2nc3ccccc3nc21 (stereo not given) returned UCHL1 inh 1.4, USP10 inh 1.0, OTUD3 inh 2.6, USP28 block 1.9 and USP7 block -26.7.
`COc1ccc(S(=O)(=O)c2cnc3cc(OC)c(OC)cc3c2Nc2ccc(F)cc2)cc1` gave UCHL1 inh -0.3, USP10 inh -2.0, OTUD3 inh -11.6, USP28 block 9.8 and USP7 block 0.9.
For Cc1c2c(nc3ccccc13)-c1ccccc1CC2 the results were UCHL1 inh 3.6, USP10 inh 3.8, OTUD3 inh 7.0, USP28 block 55.2* and USP7 block 9.5.
`COc1ccc(S(=O)(=O)N2CCc3ccccc32)cc1C(=O)Nc1ccc2[nH]c(=O)[nH]c2c1` gave UCHL1 inh 2.0, USP10 inh 31.4*, OTUD3 inh -4.0, USP28 block 37.4* and USP7 block 7.6.
Screening Nc1ccc([N+](=O)[O-])cc1NC(=O)CSc1ccc2ccccc2c1 returned UCHL1 inh 4.5, USP10 inh 8.2, OTUD3 inh -14.7, USP28 block 1.9 and USP7 block 3.8.
